# Measurements as given in PubChem BioAssay AID1159580 (chemical genetic matrix, 2015).
# In all, about 5,500 compounds went through this assay and about 2,000 (36%) were called active. About 18% were inconclusive and are not listed. The list shows a part of the results. A number with no mark means an inactive call. Rule as the data show it: active = normalized growth mostly below about 0.91 (no sharp cut-off); inconclusive = no clear call, values can overlap the other calls; inactive = mostly above about 0.92.
# Test: chemical genetic growth profiling, strain panel (AID 1159580);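 also: tested at 20 µM; growth read once vehicle control cultures reached saturation at 30 °C; 1 = growth at the plate median or of vehicle wells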
# Conditions: S. cerevisiae deletion strains, growth OD
# [1] = locus YDL101C, strain DUN1, stronger effect = lower value
# [2] = locus YHR030C, strain SLT2, stronger effect = lower value
compound,measurement,setting,value
Nc1ncnc(SCc2ccc(Cl)cc2)n1,normalized growth,"locus YAL013W, strain DEP1, stronger effect = lower value",0.984
same,normalized growth,"locus YBR229C, strain ROT2, stronger effect = lower value",1.01
same,normalized growth,"locus YCL061C, strain MRC1, stronger effect = lower value",1.02
same,normalized growth,[1],0.988
same,normalized growth,"locus YDR150W, strain NUM1, stronger effect = lower value",1.04
same,normalized growth,"locus YEL061C, strain CIN8, stronger effect = lower value",0.968
same,normalized growth,"locus YGR078C, strain PAC10, stronger effect = lower value",1
same,normalized growth,[2],1.08
same,normalized growth,"locus YHR087W, strain rtc3, stronger effect = lower value",1
same,normalized growth,"locus YJR043C, strain POL32, stronger effect = lower value",0.999
same,normalized growth,"locus YJR075W, strain HOC1, stronger effect = lower value",1.01
same,normalized growth,"locus YLR039C, strain RIC1, stronger effect = lower value",0.835
same,normalized growth,"locus YLR058C, strain SHM2 (second series), stronger effect = lower value",0.999
same,normalized growth,"locus YLR085C, strain ARP6, stronger effect = lower value",0.994
same,normalized growth,"locus YLR262C, strain YPT6, stronger effect = lower value",0.988
same,normalized growth,"locus YML094W, strain GIM5, stronger effect = lower value",0.992
same,normalized growth,"locus YMR219W, strain ESC1, stronger effect = lower value",0.996
same,normalized growth,"locus YMR263W, strain SAP30, stronger effect = lower value",0.989
same,normalized growth,"locus YMR307W, strain GAS1, stronger effect = lower value",0.995
same,normalized growth,"locus YNL153C, strain GIM3, stronger effect = lower value",1.01
same,normalized growth,"locus YNL298W, strain CLA4 (second series), stronger effect = lower value",0.98
same,normalized growth,"locus YNL322C, strain KRE1, stronger effect = lower value",0.987
same,normalized growth,"locus YNR030W, strain Alg12, stronger effect = lower value",1.02
same,normalized growth,"locus YPL055C, strain LGE1, stronger effect = lower value",1.01
same,normalized growth,"locus YPL241C, strain CIN2, stronger effect = lower value",0.993
same,normalized growth,"locus YPR135W, strain CTF4, stronger effect = lower value",1.14
Clc1ccc(CSc2nccn2-c2cc(Cl)ccc2Cl)cc1,normalized growth,"locus YAR019C, strain CDC15, stronger effect = lower value",0.969
same,normalized growth,"locus YBL105C, strain PKC1, stronger effect = lower value",0.964
same,normalized growth,"locus YBR135W, strain CKS1, stronger effect = lower value",0.96
same,normalized growth,"locus YBR136W, strain MEC1, stronger effect = lower value",0.951
same,normalized growth,"locus YBR160W, strain CDC28, stronger effect = lower value",0.963
same,normalized growth,"locus YDL017W, strain CDC7, stronger effect = lower value",0.969
same,normalized growth,"locus YDL028C, strain MPS1, stronger effect = lower value",0.949
same,normalized growth,[1],0.97
same,normalized growth,"locus YDL108W, strain KIN28, stronger effect = lower value",0.937
same,normalized growth,"locus YDL132W, strain cdc53, stronger effect = lower value",0.978
same,normalized growth,"locus YDL214C, strain PRR2, stronger effect = lower value",0.888
same,normalized growth,"locus YDR052C, strain DBF4, stronger effect = lower value",0.962
same,normalized growth,"locus YDR054C, strain cdc34, stronger effect = lower value",0.946
same,normalized growth,"locus YDR226W, strain ADK1, stronger effect = lower value",0.954
same,normalized growth,"locus YDR477W, strain SNF1, stronger effect = lower value",0.888
same,normalized growth,"locus YER123W, strain YCK3, stronger effect = lower value",0.784
same,normalized growth,"locus YER133W, strain GLC7, stronger effect = lower value",0.884
same,normalized growth,"locus YFL009W, strain cdc4, stronger effect = lower value",0.951
same,normalized growth,"locus YFL029C, strain CAK1, stronger effect = lower value",0.965
same,normalized growth,"locus YFR003C, strain YPI1, stronger effect = lower value",0.958
same,normalized growth,"locus YFR019W, strain FAB1, stronger effect = lower value",0.909
same,normalized growth,"locus YFR028C, strain CDC14, stronger effect = lower value",0.961
same,normalized growth,"locus YGR040W, strain KSS1, stronger effect = lower value",0.872
same,normalized growth,"locus YGR052W, strain FMP48, stronger effect = lower value",0.946
same,normalized growth,"locus YGR092W, strain DBF2, stronger effect = lower value",0.801
same,normalized growth,[2],0.69 (active)
same,normalized growth,"locus YHR079C, strain IRE1, stronger effect = lower value",0.88
same,normalized growth,"locus YHR082C, strain KSP1, stronger effect = lower value",0.951
same,normalized growth,"locus YHR205W, strain SCH9, stronger effect = lower value",0.893
same,normalized growth,"locus YIL147C, strain SLN1, stronger effect = lower value",0.953
same,normalized growth,"locus YJL095W, strain BCK1, stronger effect = lower value",0.886
same,normalized growth,"locus YJL128C, strain PBS2, stronger effect = lower value",0.987
same,normalized growth,"locus YJL157C, strain FAR1, stronger effect = lower value",0.867
same,normalized growth,"locus YJR016C, strain ILV3, stronger effect = lower value",0.963
same,normalized growth,"locus YJR066W, strain TOR1 (second series), stronger effect = lower value",0.829
same,normalized growth,"locus YJR066W, strain TOR1, stronger effect = lower value",0.948
same,normalized growth,"locus YKL048C, strain ELM1, stronger effect = lower value",0.927
same,normalized growth,"locus YKL067W, strain YNK1, stronger effect = lower value",0.894
same,normalized growth,"locus YKL101W, strain HSL1, stronger effect = lower value",0.887
same,normalized growth,"locus YKL193C, strain SDS22, stronger effect = lower value",0.961
same,normalized growth,"locus YKL203C, strain TOR2, stronger effect = lower value",0.915
same,normalized growth,"locus YLR113W, strain HOG1, stronger effect = lower value",0.884
same,normalized growth,"locus YLR133W, strain CKI1, stronger effect = lower value",0.886
same,normalized growth,"locus YLR403W, strain SFP1, stronger effect = lower value",0.832
same,normalized growth,"locus YML070W, strain DAK1, stronger effect = lower value",0.872
same,normalized growth,"locus YMR001C, strain CDC5, stronger effect = lower value",0.964
same,normalized growth,"locus YMR205C, strain PFK2 (second series), stronger effect = lower value",0.879
same,normalized growth,"locus YMR277W, strain FCP1, stronger effect = lower value",0.958
same,normalized growth,"locus YNL006W, strain LST8, stronger effect = lower value",0.961
same,normalized growth,"locus YNL020C, strain ARK1, stronger effect = lower value",0.859
same,normalized growth,"locus YNL161W, strain CBK1, stronger effect = lower value",0.964
same,normalized growth,"locus YNL183C, strain NPR1, stronger effect = lower value",0.909
same,normalized growth,"locus YNL207W, strain RIO2, stronger effect = lower value",0.965
same,normalized growth,"locus YNL222W, strain SSU72, stronger effect = lower value",0.961
same,normalized growth,"locus YNL307C, strain MCK1 (second series), stronger effect = lower value",0.879
same,normalized growth,"locus YOL078W, strain AVO1, stronger effect = lower value",0.962
same,normalized growth,"locus YOL136C, strain PFK27, stronger effect = lower value",0.872
same,normalized growth,"locus YOR061W, strain CKA2, stronger effect = lower value",0.817
same,normalized growth,"locus YOR119C, strain RIO1, stronger effect = lower value",0.856
same,normalized growth,"locus YOR231W, strain MKK1, stronger effect = lower value",0.868
same,normalized growth,"locus YOR329C, strain SCD5, stronger effect = lower value",0.967
same,normalized growth,"locus YPL031C, strain PHO85, stronger effect = lower value",0.866
same,normalized growth,"locus YPL153C, strain RAD53, stronger effect = lower value",0.847
same,normalized growth,"locus YPL204W, strain HRR25, stronger effect = lower value",0.86
same,normalized growth,"locus YPL209C, strain IPL1, stronger effect = lower value",0.96
same,normalized growth,"locus YPL256C, strain CLN2, stronger effect = lower value",0.977
same,normalized growth,"locus YPR025C, strain CCL1, stronger effect = lower value",0.964
same,normalized growth,"locus YPR106W, strain ISR1, stronger effect = lower value",0.978
same,normalized growth,"locus YPR111W, strain DBF20, stronger effect = lower value",0.976
same,normalized growth,"strain NNK1, stronger effect = lower value",0.974
same,normalized growth,"strain TSCII, stronger effect = lower value",0.962
